Data published in the supplement of paper PMC9433436.
± gives the standard deviation of the averaged measurements. Whole data set: some 4,100 sequences, median “relative kcat/Km (krel) vs genomic leader AAAGAU” near 1.7, cut for the highest 2% near 6.5. Only a selection was taken, and the highest values are over-represented in it overall.

Target: T1, E. coli RNase P holoenzyme (M1 P RNA + rnpA protein) (UniProt P0A7Y8)
T1 sequence: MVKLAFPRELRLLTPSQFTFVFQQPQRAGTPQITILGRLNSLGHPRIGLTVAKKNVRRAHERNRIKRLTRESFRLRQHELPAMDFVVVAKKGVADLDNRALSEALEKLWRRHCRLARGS
Assay: relative kcat/Km (krel) vs genomic leader AAAGAU (relative (reference leader = 1)); higher = faster RNase P cleavage
Method: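 HTS-Kin: a pool of ptRNA-Met (21C construct) with all 4096 combinations of 5' leader nucleotides N(-6) to N(-1) was processed in vitro by E. coli RNase P (P RNA + rnpA/C5 protein) under multiple-turnover conditions at 37 C, pH 8, 17.5 mM MgCl2. Residual substrate was Illumina-sequenced at several fractions reacted, and relative kcat/Km (krel) was computed by internal competition kinetics, calibrated to the genomic leader (AAAGAU = 1). The listed hexamer is the varied N(-6)..N(-1) leader (DNA letters), and it sits between a fixed 5' stem-loop flank (GCAUGCACGAAAGUGCGUGCUAUGAA) and the mature tRNA-Met starting GGCUACGUAGCUCAGUUGG. Two technical replicates are averaged.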

[1] = fraction of substrate reacted: ~9-10% (9.79% repeat 1, 9.1% repeat 2)
[2] = fraction of substrate reacted: ~13-16% (15.68% repeat 1, 13.17% repeat 2)
[3] = fraction of substrate reacted: ~26-29% (28.66% repeat 1, 26.4% repeat 2)

Sequence | relative kcat/Km [1] | relative kcat/Km [2] | relative kcat/Km [3]
GTCTCA | 3.83 ± 1.2 | 5.79 ± 0.43 | 7.71 ± 2.8
TTTGAT | 0.799 ± 0.12 | 1.01 ± 0.025 | 1.39 ± 0.26
CTATAA | 3.33 ± 1.3 | 3.72 ± 0.51 | 4.92 ± 1.3
GGTAGA | 2.41 ± 0.65 | 2.19 ± 0.26 | 3.13 ± 1.6
CACGAC | 3.62 ± 0.058 | 5.56 ± 2.7 | 7.35 ± 3
TGTTCC | 2.41 ± 1.7 | 3.08 ± 0.79 | 3.89 ± 1.1
GGATCA | 0.973 ± 0.2 | 1.04 ± 0.42 | 1.53 ± 0.71
TAAAGA | 1.01 ± 0.34 | 1.61 ± 0.79 | 3.01 ± 1.7
GTGACT | – | 0.972 ± 0.2 | 1.08 ± 0.28
TGTAGG | – | 0.426 ± 0.27 | 1.61 ± 0.48
TAATTA | 2.15 ± 1.5 | 2.05 ± 0.57 | 2.99 ± 1.1
TTAGGG | 0.357 ± 0.048 | 1.11 ± 0.86 | 2.15 ± 2.1
GGCTTA | 1.58 ± 0.71 | 1.39 ± 0.29 | 1.79 ± 0.95
GGATAA | 1.77 ± 0.4 | 2.37 ± 0.4 | 2.82 ± 1.2
GGCACC | 1.52 ± 1.3 | 1.01 ± 0.24 | 2.04 ± 0.18
CTGTTA | 2.76 ± 1.4 | 1.44 ± 1.1 | 2.19 ± 0.06
TGAAAG | – | 1.15 ± 0.57 | 2.65 ± 0.8
GGCTCC | 2.56 ± 0.54 | 1.96 ± 0.23 | 2.25 ± 0.7
CTTCAG | – | 1.26 ± 0.073 | 2.21 ± 0.1
TGGGGT | – | – | 1.83 ± 0.45
GTCTAC | 4.47 ± 0.65 | 6.86 ± 2.4 | 10.1 ± 4.8
CCCCCT | 2.27 ± 1.8 | 1.25 ± 0.29 | 1.95 ± 0.15
TACCAT | 3.78 ± 1.5 | 5.08 ± 1.6 | 7.73 ± 3.6
CCGATG | – | – | 1.14 ± 0.71
AGCTAA | 3.22 ± 1.8 | 3.61 ± 1 | 5.8 ± 3

Sequence | relative kcat/Km [1] | relative kcat/Km [2] | relative kcat/Km [3]
GTGCAC | 1.19 ± 0.29 | 1.29 ± 0.18 | 1.98 ± 0.6
TGATGT | – | 1.13 ± 1.1 | 1.37 ± 0.91
TTAACT | 1.58 ± 0.78 | 1.54 ± 0.2 | 2.03 ± 0.47
CAAATA | 2.33 ± 2.3 | 1.68 ± 0.092 | 1.78 ± 0.47
CTCACC | 2.93 ± 0.11 | 4.4 ± 1.5 | 6.21 ± 2.6
AGTTAT | 2.78 ± 0.19 | 4.36 ± 0.82 | 7 ± 3.2
CACTCC | 3.12 ± 2.1 | 3.9 ± 0.2 | 5.21 ± 1.3
CGTTAG | 2.87 ± 1.6 | 2.22 ± 0.3 | 4 ± 1.2
GGGTAA | 1.51 ± 0.8 | 1.31 ± 0.21 | 1.46 ± 0.55
TATTCT | 3.27 ± 1.2 | 4.15 ± 0.4 | 5.78 ± 2.3
CGATGC | 2.88 ± 0.51 | 2.7 ± 1.8 | 4.03 ± 1.4
CAGCAA | 2.5 ± 1.1 | 2.58 ± 0.032 | 3.08 ± 1
ACCGGT | – | – | 1.78 ± 1.1
CAGGAG | 0.78 ± 0.77 | – | 0.626 ± 0.52
CCCCAA | 3.03 ± 1.2 | 3.57 ± 0.21 | 4.97 ± 1.6
TTTTAC | 3.74 ± 1.1 | 4.76 ± 1.2 | 7.2 ± 3.2
GCCGCC | 2.33 ± 1.2 | 3.21 ± 1.2 | 5.43 ± 2.6
CTCAGC | 4.51 ± 1.9 | 5.37 ± 1.6 | 7.11 ± 2.5
CGTTTA | 2.35 ± 0.28 | 3.11 ± 0.48 | 4.14 ± 1.4
CGACGT | – | 2.25 ± 1.1 | 2.36 ± 1.5
CCCTAA | 3.68 ± 0.17 | 4.41 ± 1.4 | 6.7 ± 3.1
ATGACA | 1.94 ± 1.6 | 1.85 ± 0.61 | 2.06 ± 0.28
CTTGGA | 1.23 ± 1.1 | 1.2 ± 0.45 | 1.15 ± 0.8
GCATAA | 1.89 ± 0.96 | 2 ± 0.52 | 3.04 ± 1.1
ACCGAA | 3.81 ± 1.6 | 4.31 ± 1 | 6.81 ± 3

Sequence | relative kcat/Km [1] | relative kcat/Km [2] | relative kcat/Km [3]
GATGGT | – | – | 2.1 ± 0.88
TTCTCT | 4.43 ± 1.1 | 6.17 ± 1.4 | 8.57 ± 3.4
TTTTTT | 3.31 ± 1.9 | 3.41 ± 0.27 | 4.9 ± 1.7
AAATCT | 1.86 ± 0.61 | 2.09 ± 0.095 | 2.8 ± 0.68
CAGGGC | – | 0.734 ± 0.28 | 0.809 ± 0.4
ATCAGC | 2.87 ± 0.62 | 3.75 ± 1 | 5.41 ± 1.6
TCCTAA | 5.1 ± 1.9 | 6.12 ± 0.94 | 9.11 ± 3.3
GACTAC | 4 ± 0.5 | 6.14 ± 3 | 8.43 ± 3.9
CTTAAG | 1.2 ± 0.59 | 1.63 ± 0.79 | 2.28 ± 0.23
GTCATT | 4.45 ± 1.6 | 5.21 ± 2 | 8.08 ± 4
TACGAC | 3.699 ± 0.0078 | 5.54 ± 1.6 | 7.61 ± 3.2
TTCACG | 2.05 ± 1.9 | 2.41 ± 0.2 | 4.56 ± 1.4
CTAGTA | 1.32 ± 0.52 | 0.841 ± 0.56 | 1.69 ± 0.87
ATTTAG | – | 2.526 ± 0.01 | 3.82 ± 0.68
CGCCAA | 2.95 ± 0.91 | 3.15 ± 0.75 | 5.09 ± 1.8
TGCCAT | 2.8 ± 0.93 | 2.89 ± 0.61 | 4.45 ± 1.8
GTTCAT | 3.32 ± 0.77 | 4.43 ± 0.92 | 6.51 ± 3
AAGTAC | 3.18 ± 1.6 | 3.53 ± 0.57 | 4.86 ± 1.7
TCCTCT | 3.55 ± 1.7 | 4.68 ± 1 | 6.72 ± 2.6
TGTGAA | 2.72 ± 0.39 | 2.92 ± 0.98 | 3.58 ± 1.9
GGTTAT | 0.926 ± 0.33 | 1.69 ± 0.19 | 2.83 ± 1.2
ACTAAC | 1.48 ± 0.31 | 1.42 ± 0.44 | 2.32 ± 0.65
TACGAG | – | 1.58 ± 0.12 | 3.95 ± 1.1
TGTCGC | 1.87 ± 0.089 | 2.92 ± 1.1 | 5.09 ± 2.2
TGGAAA | 1.63 ± 1.1 | 0.838 ± 0.78 | 1.61 ± 0.29

Sequence | relative kcat/Km [1] | relative kcat/Km [2] | relative kcat/Km [3]
GGTAAC | 1.47 ± 0.022 | 1.618 ± 0.0045 | 2.64 ± 1.5
CTCAGT | 1.02 ± 0.51 | 1.91 ± 1.4 | 2.13 ± 1.4
TACCAA | 3.31 ± 1.5 | 4.01 ± 0.25 | 6.07 ± 1.9
CATCAA | 2.69 ± 0.095 | 3.35 ± 0.32 | 4.59 ± 1.9
GTTTAG | – | 1.86 ± 0.39 | 3.84 ± 1.2
CACAGG | 0.41 ± 0.093 | – | 1.35 ± 0.051
TATTAT | 4.02 ± 1.1 | 5.95 ± 1.7 | 9.03 ± 4.1
CTTAGA | 3.03 ± 0.85 | 3.18 ± 0.44 | 4.79 ± 1.7
TTGTAG | 2.4 ± 1.1 | 1.92 ± 0.36 | 3.78 ± 0.77
TTCAGA | 5.95 ± 2.5 | 6.69 ± 1.9 | 10.5 ± 4.5
GAGAGT | 0.122 ± 0.072 | 1.48 ± 0.097 | –
TCTCGG | 1.19 ± 1.1 | 0.684 ± 0.45 | 1.04 ± 0.15
GTCGAT | 1.85 ± 0.87 | 2.87 ± 0.49 | 3.7 ± 1.3
GAAGGT | – | – | 1.31 ± 0.065
CATTTC | 2.59 ± 0.64 | 2.31 ± 0.88 | 4.06 ± 1.9
TCACAC | 3.8 ± 1.1 | 4.7 ± 1.1 | 5.86 ± 2
CACTAT | 4.78 ± 1.4 | 6.06 ± 2 | 8.37 ± 3.9
GCTAGG | 1.3 ± 0.58 | – | 0.775 ± 0.23
TGACAA | 3.11 ± 2.1 | 3.72 ± 0.47 | 4.23 ± 1.4
GGTTCA | 1.01 ± 0.77 | 0.431 ± 0.36 | 1.26 ± 0.44
TACCGC | 3.15 ± 1.3 | 4.16 ± 0.76 | 6.03 ± 2.5
TACAAT | 2.84 ± 0.75 | 4.74 ± 0.94 | 7.14 ± 3.4
CTTTTT | 2.99 ± 1.5 | 3.27 ± 0.75 | 4.46 ± 1.3
